Compounds with a hit are over-represented: about 0.4% of the library has one in this group of screens.
FMDV antiviral – antivirals against foot and mouth disease virus. FMDV antiviral cell assay, firefly luciferase signal. Potency, µM (top dose mostly 57.5 µM), for the others: top-dose activity change, negative = inhibition, usual class: inhibitors. 120,000 compounds, 0.23% hits; note: nearly all actives have a fitted effect of over 60% in size
FMDV RLuc – shows antiviral activity in FMDV Renilla assay; Potency, µM (doses to about 57.5 µM), for inactives: top-dose activity change, negative = inhibition, usual class: inhibitors; 120,000 compounds, 0.32% hits; FMDV replicon cells, Renilla luciferase signal; note: nearly all actives have a fitted effect of over 55% in size
Active calls of the source: *; ? = inconclusive; [ ] = another dose, or the depositor's remark. Calls come from the whole dose curve. % is set by controls: 0 for no effect and ±100 for the full control effect; potency is the fitted concentration of half-maximal effect.

SMILES | FMDV antiviral | FMDV RLuc
COc1ccc(CNC(=O)c2nccnc2N)cc1OC | 5.7% | 9.4%
Cc1csc(NC(=O)c2nn(C(C)C)c(=O)c3ccccc23)n1 | 0.0% | 9.6%
C[C@@H]1O[C@@H](O[C@H]2C[C@@H](O)[C@]3(CO)[C@H]4[C@H](O)C[C@]5(C)[C@@H](C6=CC(=O)OC6)CC[C@]5(O)[C@@H]4CC[C@]3(O)C2)[C@H](O)[C@H](O)[C@H]1O | -69.2%[11.5 µM] | -76.1%
COc1ccc(CNC(=O)c2nccnc2N)cc1 | 28.3% | -19.4%
CCCOC(=O)c1cc(NC(=O)c2cc(Br)ccc2OC)ccc1N1CCOCC1 | 1.7% | 50.6%
C#CC(CC)(CC)NC(=O)CSc1nc2cc(Cl)ccc2s1 | 0.0% | 12.3%
CC1CCN(C(CNC(=O)c2ccccc2SC(F)F)c2cccs2)CC1 (configuration not stated) | 19.2% | 24.5%
CCn1c(C)c(/C=C/c2cc[n+](C)cc2)c2ccccc21 | ? | 14.1µM*
O=C(Nc1nc(-c2ccc(Br)s2)cs1)C1CC1 | 0.0% | 11.0%
Cc1cc(C)cc(NC(=S)NCCO)c1 | 0.9% | -0.3%
CC(Cc1ccco1)NC(=O)C1CCCO1 (configuration not stated) | 1.7% | 6.7%
N#C/C(=C\c1cccc(OC(=O)c2ccccc2Cl)c1)C(=O)Nc1cccc(C(F)(F)F)c1 | 128.3% | 1.1%
COc1ccc(C(=O)Nc2ccc3c(c2)N(C2CCCC2)C(=O)c2ccccc2S3)cc1OC | ? | 10µM*
CCc1cc(=O)oc2cc(OCC(=O)NCCc3ccc(S(N)(=O)=O)cc3)ccc12 | 0.9% | 7.5%
Fc1ccc(CNC(=S)Nc2ccc(Br)cc2)cc1 | 0.0% | -28.9%
COc1ccc(OC)c(S(=O)(=O)Nc2ccccc2CCc2nc3ccccc3n2C)c1 | -5.7% | 13.1%
Cc1cccc(NC(=O)c2nc(S(C)(=O)=O)ncc2Cl)c1 | ? | 35.5µM*
Cc1ccc(CN2CCC(CNC(=O)Nc3cn(CC(C)C)c(=O)c4ccccc34)C2)cc1 (configuration not stated) | -3.9% | -10.2%
Cc1ccc(-n2nc(CO)c(C(=O)NCC(c3ccccc3)c3ccccc3)n2)cc1 | -22.5% | -11.7%
Cc1c(-c2ccccc2)oc2c(C(=O)N(C)c3ccccc3)cccc2c1=O | -16.6% | 4.7%
CC1=C2C(=O)CC(C)CC2=Nc2ccccc2N1 (configuration not stated) | 11.0% | 2.1%
Cc1ccc(C(=O)CC(=O)c2ccc(C)c(C)c2)cc1C | 23.6% | -4.9%
COc1ccc(NC(=O)COc2ccc(Cl)cc2Cl)c2cccnc12 | 2.51µM* | ?
COc1cc(CNC(=O)c2nccnc2N)ccc1OCc1ccncc1 | 22.4µM* | 10µM*
COc1cc(-c2noc(-c3ccc(Br)cc3)n2)cc(OC)c1OC | 7.2% | -0.7%
SMILES | FMDV antiviral | FMDV RLuc
COc1cc(-c2nc(-c3ccc(Br)cc3)no2)cc(OC)c1OC | 0.398µM* | -7.8%
CC(=O)c1cccc(NC(=S)NCCSc2ccc(Cl)cc2)c1 | -12.7% | 62.9%
O=C(Cc1cccc(F)c1)NCc1ccnc(OCc2ccccc2)c1 | 39.4% | 6.2%
Cc1ccc(-c2cc3c(SCC(=O)N4CCN(c5ccccc5F)CC4)nccn3n2)cc1 | 38.7% | -14.5%
Nc1cccc(-c2cc3ccccn3c2)c1 | 4.9% | -0.9%
Cc1nc(C)c(-c2ccc(SCC(=O)Nc3ccc(Br)cc3)nn2)s1 | ? | 2.82µM*
CCc1ccc(NC(=O)c2cc(=O)c3ccc(C)cc3o2)cc1 | 16.2% | -1.3%
Cn1c(=O)c2c(nc(Br)n2CC(=O)c2ccc(F)cc2)n(C)c1=O | 9.0% | -8.5%
CC1OC(OC2CCC3(C=O)[C@H]4CCC5(C)C(C6=CC(=O)OC6)CCC5(O)[C@@H]4CCC3(O)C2)CC(O)C1O (some centres not stated) | ? | 0.282µM*
Cc1c(O)ccc2c(CN3CCN(c4cccc(C(F)(F)F)c4)CC3)cc(=O)oc12 | 12.6µM* | 12.6µM*
COc1ccc(Oc2c(C)oc3cc(OS(C)(=O)=O)ccc3c2=O)cc1 | 12.6µM* | ?
CN1CC(=O)N(CCCC(=O)Nc2cnc3ccccc3c2)C1=O | 0.0% | -13.7%
O=[N+]([O-])c1ccc(/C=N/NC(=S)Nc2ccccc2)cc1 | 0.0% | 25.3%
CC(C)c1ccc(C(=O)COC(=O)c2ccc(N3CCOCC3)nc2)cc1 | 17.3% | 19.9%
O=C(Nc1nc(-c2cc3ccccc3oc2=O)cs1)c1ccc(Cl)cc1 | -5.9% | -12.0%
CC1=C2C(=O)CC(c3cccc(Cl)c3)CC2=Nc2ccccc2N1 (configuration not stated) | ? | 17.8µM*
Cc1cccc(NC(=O)CSc2nc3ccc(NC(=O)COc4ccccc4C)cc3s2)c1 | ? | 5.01µM*
Cc1ccccc1CN1CCC(C(=O)O)CC1 | 6.2% | 5.5%

Compound activity (PubChem)
